{
  "source": "the supplement of paper PMC6555819",
  "data": [
    {"tested_on": "PPARg DBDmut IVT, anti-PPARg (DBD mutation: PPARg1 K132A/R137A, NR concentration 270 nM)", "test": "PBM binding z-score (relative to random genomic background probes); higher = stronger binding; sequences stand for … in GC…GCGATTGACAGCGTAGAATGAAGG", "method_in_brief": "(§1)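 Regression normalization was applied to scanned fluorescence from custom Agilent 4×180K protein-binding microarrays. Before scanning, arrays were incubated 1 h with ligand-free nuclear receptor dimers, and binding was detected with antibodies against each partner (one per run). Binding z-scores use the random background probes as reference.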", "values": [
      {"sequence": "CGTACAGGGTCAGCTAGGCCAGAGTAGGGACGGC", "PBM binding z-score": -0.287},
      {"sequence": "ACCGAAAGGTCGAGGTGAGTATAGAGAAAGGGAA", "PBM binding z-score": 0.807},
      {"sequence": "AATATTAGTTGACTTAGGGCAACCGATACGACGC", "PBM binding z-score": 0.654},
      {"sequence": "ACTAGCAGGCCAAGGGTCACTCCAGATTAGTCCG", "PBM binding z-score": -0.469},
      {"sequence": "ATCTCTAGGTAACAAAGTTCAGTGAATGCCGAAC", "PBM binding z-score": 0.837},
      {"sequence": "TCTAGCAGGCCAGAGGGTCACTTAAGAGGTACGG", "PBM binding z-score": -0.435},
      {"sequence": "TCTTGTAGATCATTAGAGGTTAAGAAAGTGCGCT", "PBM binding z-score": 0.793},
      {"sequence": "GCTAGTAGTTGAAAGGGCAACCGAATGATTCTCG", "PBM binding z-score": -0.335},
      {"sequence": "GCTCGGAGGACAAGGGCAGAGCTTTGTCCGTAGA", "PBM binding z-score": -1.88},
      {"sequence": "AGAATGAGGTTAAGATCATGGAAACAGAATACAT", "PBM binding z-score": 1.04},
      {"sequence": "AGTAGCAGGCCAAGTTTGGGTCACTCAAACAAAG", "PBM binding z-score": -1.36},
      {"sequence": "TCGAGTAGGTTACCAATGGGGCATTAAGCTTTCT", "PBM binding z-score": -0.404},
      {"sequence": "CCAACTAGGTCACGAAAGGTCAAAGTCGAATGAC", "PBM binding z-score": 0.869},
      {"sequence": "AGAATGAGGTTACCAAAGATCAGGGAAACGCTTG", "PBM binding z-score": 1.04},
      {"sequence": "ATCGAAAGGACGTGAGGTGAGTATACAGAAAGGC", "PBM binding z-score": 0.397},
      {"sequence": "TCTAGTTGGACACGGAGGTCACACACGACGGGTA", "PBM binding z-score": 0.0839},
      {"sequence": "CTACCAAGGTGAACAAGGTCATTGATTACTATTC", "PBM binding z-score": 0.17},
      {"sequence": "CGAACTAGGTCATTGACAGGACAGTGAGTAGTAA", "PBM binding z-score": 2.61},
      {"sequence": "TCTTGTAGATCAACAGGAGGTTATGAAAGATCGA", "PBM binding z-score": 1.46},
      {"sequence": "ACTTACGGGTCATCGAGGTTATAGCACGCGTATA", "PBM binding z-score": 1.14},
      {"sequence": "GCTATCAGTTGAAAGGGCAACCGAATGATTCTCG", "PBM binding z-score": -0.549},
      {"sequence": "CGAACGAGGGCATGAGTTGATAGCGAATGCCGAT", "PBM binding z-score": -0.415},
      {"sequence": "TAGCCTAGGTCATGCGGGCCAGAATAGTGTCGGC", "PBM binding z-score": -0.646},
      {"sequence": "GCTAGTTGGTCAGTAAAAGGTCACAAACCGGTCG", "PBM binding z-score": -0.0957},
      {"sequence": "CCTAGTTGGTCAAGGGCACACACGCTATAGGTAC", "PBM binding z-score": 0.0269},
      {"sequence": "ACAGACGGGTGAGTGAAGGTAACTCAGCTGGACG", "PBM binding z-score": -1.31},
      {"sequence": "CCTATTAGTTGACCATAAGGGCAACCTAAGCTCG", "PBM binding z-score": 0.874},
      {"sequence": "GGAACGAGGGCAAGTTGATACCAGAGTTTGATGG", "PBM binding z-score": -0.247},
      {"sequence": "CCTTACAGGTCACTCCAGGTTATAGCATCGGAGT", "PBM binding z-score": 0.777},
      {"sequence": "TTACCAAGGTGAAGGTTGTTGATCCCTCTGTAGA", "PBM binding z-score": -0.108},
      {"sequence": "TCAGATAGGTAAACAGGTGAAAGTCCGTAAGTTA", "PBM binding z-score": 0.465},
      {"sequence": "AGAATGAGGTTGAGATCAGGGAAACAGAATACAT", "PBM binding z-score": 0.0775},
      {"sequence": "TCTCGGAGGACACGAAGGTCACAGCTTTCCAGAG", "PBM binding z-score": -0.192},
      {"sequence": "TCTCGGAGGACACGAAGGTCAGATCTTTCCAGAG", "PBM binding z-score": -1.02},
      {"sequence": "AGAACGAGGGCACGCGGAGTTGATAGCAGAGTAG", "PBM binding z-score": -0.521},
      {"sequence": "CCTCAGAGGACAGAAGGTCAGAGCTGTCCGCTTT", "PBM binding z-score": -2.11},
      {"sequence": "TCTCGGAGGACACGAAGGTTAGAGCTTTCCAGAG", "PBM binding z-score": -1.17},
      {"sequence": "CGTTCAAGGTCAGAGAGGTCAGTGAATGCCGAGT", "PBM binding z-score": 1.56},
      {"sequence": "CTTGCTAGGTCATGGTCAGCTAATCTACAGTATG", "PBM binding z-score": 0.605},
      {"sequence": "CCTTACGGGTCTCGAGGTTATAGCACGACGAGCG", "PBM binding z-score": -0.982}
    ]},
    {"tested_on": "PPARg homodimer (NR concentration 180 nM)", "test": "PBM binding z-score (relative to random genomic background probes); higher = stronger binding; sequences stand for … in GC…GCGATTGACAGCGTAGAATGAAGG", "method_in_brief": "as §1", "values": [
      {"sequence": "CGTACAGGGTCAGCTAGGCCAGAGTAGGGACGGC", "PBM binding z-score": 1.47},
      {"sequence": "ACCGAAAGGTCGAGGTGAGTATAGAGAAAGGGAA", "PBM binding z-score": 1.13},
      {"sequence": "AATATTAGTTGACTTAGGGCAACCGATACGACGC", "PBM binding z-score": 0.835},
      {"sequence": "ACTAGCAGGCCAAGGGTCACTCCAGATTAGTCCG", "PBM binding z-score": 1.44},
      {"sequence": "ATCTCTAGGTAACAAAGTTCAGTGAATGCCGAAC", "PBM binding z-score": 1.24},
      {"sequence": "TCTAGCAGGCCAGAGGGTCACTTAAGAGGTACGG", "PBM binding z-score": 0.442},
      {"sequence": "TCTTGTAGATCATTAGAGGTTAAGAAAGTGCGCT", "PBM binding z-score": 0.628},
      {"sequence": "GCTAGTAGTTGAAAGGGCAACCGAATGATTCTCG", "PBM binding z-score": 1.55},
      {"sequence": "GCTCGGAGGACAAGGGCAGAGCTTTGTCCGTAGA", "PBM binding z-score": -0.96},
      {"sequence": "AGAATGAGGTTAAGATCATGGAAACAGAATACAT", "PBM binding z-score": 0.572},
      {"sequence": "AGTAGCAGGCCAAGTTTGGGTCACTCAAACAAAG", "PBM binding z-score": 0.195},
      {"sequence": "TCGAGTAGGTTACCAATGGGGCATTAAGCTTTCT", "PBM binding z-score": -0.656},
      {"sequence": "CCAACTAGGTCACGAAAGGTCAAAGTCGAATGAC", "PBM binding z-score": 6.09},
      {"sequence": "AGAATGAGGTTACCAAAGATCAGGGAAACGCTTG", "PBM binding z-score": 1.16},
      {"sequence": "ATCGAAAGGACGTGAGGTGAGTATACAGAAAGGC", "PBM binding z-score": 0.165},
      {"sequence": "TCTAGTTGGACACGGAGGTCACACACGACGGGTA", "PBM binding z-score": 2.38},
      {"sequence": "CTACCAAGGTGAACAAGGTCATTGATTACTATTC", "PBM binding z-score": 2.29},
      {"sequence": "CGAACTAGGTCATTGACAGGACAGTGAGTAGTAA", "PBM binding z-score": 1.63},
      {"sequence": "TCTTGTAGATCAACAGGAGGTTATGAAAGATCGA", "PBM binding z-score": -0.255},
      {"sequence": "ACTTACGGGTCATCGAGGTTATAGCACGCGTATA", "PBM binding z-score": 2.09},
      {"sequence": "GCTATCAGTTGAAAGGGCAACCGAATGATTCTCG", "PBM binding z-score": 0.562},
      {"sequence": "CGAACGAGGGCATGAGTTGATAGCGAATGCCGAT", "PBM binding z-score": 0.483},
      {"sequence": "TAGCCTAGGTCATGCGGGCCAGAATAGTGTCGGC", "PBM binding z-score": 0.886},
      {"sequence": "GCTAGTTGGTCAGTAAAAGGTCACAAACCGGTCG", "PBM binding z-score": 2.9},
      {"sequence": "CCTAGTTGGTCAAGGGCACACACGCTATAGGTAC", "PBM binding z-score": 1.15},
      {"sequence": "ACAGACGGGTGAGTGAAGGTAACTCAGCTGGACG", "PBM binding z-score": 0.113},
      {"sequence": "CCTATTAGTTGACCATAAGGGCAACCTAAGCTCG", "PBM binding z-score": 1.32},
      {"sequence": "GGAACGAGGGCAAGTTGATACCAGAGTTTGATGG", "PBM binding z-score": 0.551},
      {"sequence": "CCTTACAGGTCACTCCAGGTTATAGCATCGGAGT", "PBM binding z-score": 2.41},
      {"sequence": "TTACCAAGGTGAAGGTTGTTGATCCCTCTGTAGA", "PBM binding z-score": 0.542},
      {"sequence": "TCAGATAGGTAAACAGGTGAAAGTCCGTAAGTTA", "PBM binding z-score": 0.969},
      {"sequence": "AGAATGAGGTTGAGATCAGGGAAACAGAATACAT", "PBM binding z-score": 0.146},
      {"sequence": "TCTCGGAGGACACGAAGGTCACAGCTTTCCAGAG", "PBM binding z-score": 2.75},
      {"sequence": "TCTCGGAGGACACGAAGGTCAGATCTTTCCAGAG", "PBM binding z-score": 2.07},
      {"sequence": "AGAACGAGGGCACGCGGAGTTGATAGCAGAGTAG", "PBM binding z-score": 0.0413},
      {"sequence": "CCTCAGAGGACAGAAGGTCAGAGCTGTCCGCTTT", "PBM binding z-score": 1.69},
      {"sequence": "TCTCGGAGGACACGAAGGTTAGAGCTTTCCAGAG", "PBM binding z-score": -0.693},
      {"sequence": "CGTTCAAGGTCAGAGAGGTCAGTGAATGCCGAGT", "PBM binding z-score": 5.16},
      {"sequence": "CTTGCTAGGTCATGGTCAGCTAATCTACAGTATG", "PBM binding z-score": 1.37},
      {"sequence": "CCTTACGGGTCTCGAGGTTATAGCACGACGAGCG", "PBM binding z-score": 0.167}
    ]}
  ]
}
